Screens: PubChem BioAssay, several laboratories
Only some compounds are listed: those with a hit (about 4.5% of all), similar ones and a draw of the others.
PfHsp40 yeast – restores yeast growth despite PfHsp40 toxicity. S. cerevisiae expressing PfHsp40, growth rescue, ATP luminescence. growth rescue, % at 12.5 µM. actives 0.68% (n = 340,000); in the data active = growth rescue above about 28%, passing the limit was not always enough;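 note: yeast W303a lacking pdr1 and pdr3 grown in galactose medium; growth measured after three days at 30 °C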
PrPC surface inh – reduces human prion protein on the cell surface; P04156; cell surface PrPC, TR-FRET read-out; inhibition, % at 13.8 µM; actives 0.43% (n = 370,000); AID 720596; in the data active = inhibition above about 24%; note: 0% = median of the test wells and 100% = reference compound wells
Mtb FBA inh – inhibitors of M. tuberculosis fructose-bisphosphate aldolase; purified M. tuberculosis FBA, fluorescence read-out; inhibition, % at 1 µM; actives 2.3% (n = 360,000);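 note: 0% = vehicle and 100% = reference inhibitor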
Target sequence (P9WQA3 whole entry, looked up): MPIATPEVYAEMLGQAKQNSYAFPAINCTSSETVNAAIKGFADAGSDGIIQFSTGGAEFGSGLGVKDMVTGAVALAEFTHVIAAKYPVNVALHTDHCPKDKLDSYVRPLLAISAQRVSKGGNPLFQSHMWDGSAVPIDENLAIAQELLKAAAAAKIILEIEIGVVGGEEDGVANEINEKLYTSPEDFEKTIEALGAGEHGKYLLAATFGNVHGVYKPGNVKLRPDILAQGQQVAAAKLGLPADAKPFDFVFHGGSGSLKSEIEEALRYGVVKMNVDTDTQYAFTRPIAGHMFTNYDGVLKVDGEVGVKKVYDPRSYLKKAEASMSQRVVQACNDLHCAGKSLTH
GDH-TPI counter-1 – counter-screen for M. tuberculosis FBA inhibitors: GDH-TPI coupled enzymes; inhibition, % at 4.8 µM; GDH-TPI coupled enzyme counterscreen, NADH absorbance; actives 1.2% (n = 360,000); AID 588335; in the data active = inhibition above about 30%;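 note: 0% = DMSO wells and 100% = wells lacking the enzyme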
PrP UTR inh – inhibition of PrP 5' UTR reporter expression | cell-based PrP 5' UTR mRNA reporter, plate reader | actives 0.35% (n = 340,000) | inhibition, % (no concentration beside the values) | AID 488862; in the data active = inhibition above about 52%; note: 0 = median of the neutral control wells
BJeLR lethal – kills HRASV12-expressing BJeLR cells. BJeLR (HRASV12) viability, CellTiter-Glo ATP luminescence, 48 h. inhibition, % (no concentration beside the values). actives 0.17% (n = 300,000); in the data active = inhibition above about 50%
Mtb FBA inh conf – Mtb FBA inhibition, confirmed. shares compounds with Mtb FBA inh. purified M. tuberculosis FBA, fluorescence read-out. inhibition, % at 1 µM. actives 78% (n = 5,600);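 note: 0% = vehicle wells and 100% = reference inhibitor wells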
GDH-TPI counter-2 – counter-screen for M. tuberculosis FBA inhibitors: GDH-TPI coupled enzyme inhibition; AID 652141; GDH-TPI coupled enzyme counterscreen, fluorescence; actives 81% (n = 5,600); shares compounds with Mtb FBA inh; inhibition, % at 1 µM; in the data active = inhibition above about 10%
* hit, by the source's call; x = no result shown; + = active, no number. Cut-off read from the data, not from the text of the source, unless noted: active = inhibition above about 27%; inactive = the rest.

SMILES	PfHsp40 yeast	PrPC surface inh	Mtb FBA inh	GDH-TPI counter-1	PrP UTR inh	BJeLR lethal	Mtb FBA inh conf	GDH-TPI counter-2
O=C(NC1CCCCN(Cc2cccc(Cl)c2)C1=O)c1ccc(Cl)cc1Cl (stereo not given)	x	1	x	x	x	x	x	x
COc1ccc(NC(=O)CCCc2nnc3n(C)c(=O)c4sccc4n23)cc1	0	3	-5	6	-15	2	x	x
CCOCCCNC(=O)c1c(N)n(-c2ccc3c(c2)OCO3)c2nc3ccccc3nc12	0	-4	5	2	-7	0	x	x
Cc1c(Cc2ccccc2)c(=O)oc2c(C)c(OC(C)C(=O)N[C@@H](Cc3ccccc3)C(=O)O)ccc12 (stereo not given in full)	1	-2	68*	10	-21	-13	191*	160*
O=C(OCc1ccccc1)N1CCC2CC1c1ccc(N3CCN(Cc4ccccc4)CC3)cc12 (stereo not given)	x	8	x	x	x	x	x	x
O=C(CSc1ccccc1)NC1CCCCN(Cc2cccc(Cl)c2)C1=O (stereo not given)	x	4	x	x	x	x	x	x
Cc1ccc(-n2c(=S)[nH]c3c(oc4ccccc43)c2=O)cc1C	6	8	-1	1	-5	-5	x	x
Cc1cc2nc(-c3ccc(SCc4ccccn4)nc3)[nH]c2cc1C	0	5	41*	38*	-56	-10	54*	51*
CN(C)c1ccc(C=NNC(=S)Nc2ccc(F)cc2)cc1	3	7	32*	41*	-68	x	3	2
O=C1NC(c2ccc(Br)cc2)Nc2ccccc21 (stereo not given)	-2	2	42*	10	-40	2	102*	95*
CC(/C=C/c1ccc(O)cc1)=N/O	0	4	67*	12	-23	-5	-3	-3
O=C(O)COc1ccc(-c2nc(-c3ccccc3)c(-c3ccccc3)[nH]2)cc1	8	7	98*	11	-32	-7	86*	73*
Cc1ccc(S(=O)(=O)NN2C(=O)c3ccccc3NC2c2ccccc2F)cc1 (stereo not given)	0	-4	5	4	-1	-4	x	x
CCCc1cc(N2CCN(C(=O)c3ccco3)CC2)n2c(nc3ccccc32)c1C#N	1	-14	32*	1	-2	12	100*	84*
NC(=O)c1cccc2cc3ccccc3cc12	1	-14	37*	4	-22	4	9	6
OC(Cn1ccnc1)c1ccc(Cl)cc1Cl (stereo not given)	-1	-1	1	2	-15	1	x	x
O=C(CSc1ccc2ccccc2n1)N/N=C/c1ccccc1O	16	1	3	16	-2	6	x	x
Cc1cc(C(=O)COC(=O)c2nccnc2N)c(C)n1C	-1	-6	62*	8	-2	-3	2	6
CCOC(=O)c1cc2c(=O)n3cccc(C)c3nc2n(CC2CCCO2)c1=NC(C)=O (stereo not given)	1	7	79*	6	-23	4	90*	68*
O=C(N/N=C/c1cccs1)c1ccc2c(c1)OCO2	0	2	-2	27	-31	-17	x	x
COc1ccc(S(=O)(=O)Nc2nc3c(s2)CCCC3)cc1	1	4	56*	2	-7	5	86*	68*
O=C(CN1C(=O)COc2ccccc21)NC1CCCC1	2	3	6	6	-16	2	x	x
CCC(=O)N(Cc1c(C)nn(-c2ccccc2)c1Cl)c1ccc(Cl)cc1	4	2	-2	-6	-24	-12	x	x
O=C(O)CNS(=O)(=O)c1ccc2c(c1)Cc1cc(S(=O)(=O)NCC(=O)O)ccc1-2	0	0	41*	-1	-22	-2	-5	-6
COc1ccccc1CNC(=O)c1ccccc1NS(C)(=O)=O	1	17	29*	-7	1	-12	102*	80*
SMILES	PfHsp40 yeast	PrPC surface inh	Mtb FBA inh	GDH-TPI counter-1	PrP UTR inh	BJeLR lethal	Mtb FBA inh conf	GDH-TPI counter-2
CCC(C)(C)NC(=S)Nc1ccc(-c2nc3ccc(C)cc3s2)cc1	1	7	92*	28	-145	0	2	-3
CCOc1ccccc1NC(=O)CSc1nc2nc(-c3cccs3)cc(C(F)(F)F)c2c(=O)[nH]1	1	4	58*	13	-15	-1	73*	50*
COC(=O)[C@]12C[C@H](CC(=O)N3CCOCC3)C(=O)N(Cc3ccco3)C1=C[C@H](C(C)C)O[C@@H]2C1CC1	x	7	x	x	x	x	x	x
COc1ccc(/C=C2\CC3(OC(=O)c4ccc(F)cc4)CCCN2C3)cc1 (stereo not given)	x	2	x	x	x	x	x	x
CSCC[C@H](NC(=O)C(C)Oc1ccc(Cl)cc1)c1nc2ccccc2[nH]1 (stereo not given in full)	0	14	0	-3	-22	4	x	x
CCc1nnc(NS(=O)(=O)c2ccc(NC(=O)c3ccccc3O)cc2)s1	2	9	73*	6	-18	-13	35*	26*
COc1ccc(C)c(NC(=O)[C@@H]2CCCN2S(=O)(=O)c2cccc3cccnc23)c1	x	8	x	x	x	x	x	x
CCN(CC)c1ccc(N=Cc2ccc(N(CC)CC)cc2O)cc1	-2	-2	-5	14	-6	1	x	x
N#Cc1cc2c(=O)n3ccccc3nc2n(-c2ccc(Cl)cc2)c1=O	0	-3	49*	2	-36	x	10	-5
O=C1NCCN1CCN1C(=O)c2ccccc2NC1c1ccccc1 (stereo not given)	-1	8	72*	4	-30	-4	108*	91*
COc1cc(NC(=O)Nc2ccc(Cl)c(Cl)c2)c(C(=O)O)cc1OC	2	-3	104*	5	-18	8	49*	47*
CCOC(=O)C1CCCN(c2oc(-c3ccc(F)cc3)nc2C#N)C1 (stereo not given)	0	3	30*	3	-17	-5	+	197*
O=C(O)c1cc(S(=O)(=O)O)cc(Nc2c3ccccc3nc3ccccc23)c1O	2	-14	43*	-3	-18	2	40*	34*
COc1ccc2[nH]c(C(=O)NCc3ccccc3)cc2c1	-1	6	56*	11	-18	5	64*	46*
CCN(C(=O)c1cc2c(=O)n3ccccc3nc2s1)C1CCCCC1	-1	-16	72*	7	-29	-2	56*	32*
